The results in this text go back to PubChem BioAssay (EPA / NIEHS).

The source made the active and inactive calls. How the source made its calls: active means hit-call score of the fitted dose curve at least 0.9, where 1 is the maximum; inactive means score below 0.9.

Usually AC50 stands for the concentration at which the activity in the assay is half-maximal.

A short description of this test: CCTE_Mundy_HCI_Cortical_Synap_Neur_Matur_NeuriteSpotCountPerNeuriteLength: CCTE's Synaptogenesis and Neurite Maturation Assay in rat cortical cells for Neurite Spot Count per Neurite Length, Mundy Lab (AID 2284210). The procedure: CCTE_Mundy_HCI_Cortical_Synap&Neurite_Matur is a multiplexed, cell-based-readout assay that uses rat primary cortical cells with measurements taken at 288.33 hours after chemical dosing in a microplate: 96-well plate.CCTE_Mundy_HCI_Cortical_Synap_Neur_Matur_NeuriteSpotCountPerNeuriteLength is one of eight components of the CCTE_Mundy_HCI_Cortical_Synap&Neurite_Matur assay. It measures synaptogenesis and neurite maturation related to number of neurite-associated synapses (synaptophysin puncta) per unit length of neurite using High Content Imaging of fluorescently labelled markers.[…] Using a type of morphology reporter, loss -of-signal activity can be used to understand developmental effects.
Cells are plated onto 96 well plates and allowed 2 hr for attachment to the substrate. At days in vitro (DIV) 5, Cytosine Arabinoside (AraC) is added to arrest glial cell growth. Chemicals are dosed and a media change is performed at DIV 7 of differentiation and is continued through DIV 12 when the experiment is terminated. Cells are fixed with […] and Hoechst Dye. Cells are stained using Millipore Mouse anti-MAP2MAB3418 (1:800) and Millipore Rabbit anti-Synaptophysinsc-1750 (1:250) primary antibodies and Alexa Fluor-488 goat anti-mouse and AlexaFluor-546 goat anti-rabbit secondary antibodies to label neuronal cell nuclei, synapses and neurites. A Cellomics ArrayScan VTi HCS Reader is used for automated image acquisition and analysis of neurite outgrowth.
On to `CCOP(=O)(OCC)SCSC(C)(C)C`, for which the molecule was called inactive. `CCOP(=O)(OCC)OC(Cl)C(Cl)(Cl)Cl` (configuration not stated): the AC50 is 49.6 µM (active). For the molecule `O=[As]O`, the molecule was classed as inactive.

Turning to `O=C(O)CNCP(=O)(O)O`, the result was inactive. For `Cc1ccc(OP(=O)(Oc2ccc(C)cc2)Oc2ccc(C)cc2)cc1` (tested in a mixture with another compound), the AC50 was 15 µM (active). On the same count and under the same terms, in the case of `CC1(C)[C@H](C=C(Cl)Cl)[C@H]1C(=O)OCc1c(F)c(F)cc(F)c1F` it was 12.9 µM (active). In the case of `CC1(C)[C@H](C(=O)O[C@H](C#N)c2cccc(Oc3ccccc3)c2)[C@@H]1C=C(Br)Br`, the molecule was classed as inactive.

As to `Brc1ccc(Oc2ccc(Br)cc2Br)c(Br)c1`, the AC50 was 4.11 µM (active). As for `Cn1nc(C(F)(F)F)c(CS(=O)(=O)C2=NOC(C)(C)C2)c1OC(F)F`, the result was inactive. `C=CCN1CC[C@]23c4c5ccc(O)c4O[C@H]2C(=O)CC[C@@]3(O)[C@H]1C5`: the call was inactive. Still for that read-out and setting: in the case of `CN1C(=O)CN=C(c2ccccc2)c2cc(Cl)ccc21` it was “inactive”. With `CC(=O)[O-].CC(=O)[O-].O.O.O.[Pb+2]`, the result was inactive. Same read-out and setting: in the case of `COP(=O)(OC)SCN1C(=O)c2ccccc2C1=O` it was “inactive”.

In the case of `[CH3][Sn]([CH3])[CH3]`, the molecule was called inactive. For the molecule `[CH3][Hg][Cl]`, the AC50 was 0.881 µM (active).

Take `CC(=O)[O-].[Tl+]`: the AC50 is 35.1 µM (active). Consider `C[n+]1ccc(-c2cc[n+](C)cc2)cc1`, for which the outcome was inactive. The same measure, in the same setting: in the case of `[Cd+2].[Cl-].[Cl-]` it was “inactive”. Turning to `O.O.O.O.O.[Cd+2].[Cd+2].[Cl-].[Cl-].[Cl-].[Cl-]`, the AC50 was 4.37 µM (active). For `CNC(=N[N+](=O)[O-])NCC1CCOC1` (configuration not stated), the call was inactive.

For the molecule `CC1(C)[C@H](C=C(Cl)Cl)[C@@H]1C(=O)O[C@@H](C#N)c1cccc(Oc2ccccc2)c1`, the result was inactive. For the molecule `CC1(C)C(C=C(Cl)Cl)C1C(=O)O[C@H](C#N)c1cccc(Oc2ccccc2)c1` (some centres not stated), the AC50 was 15.6 µM (active).

For `C[C@H](N)Cc1ccccc1`, the molecule was called inactive. With `CC1(C)[C@@H](C=C(Cl)Cl)[C@@H]1C(=O)O[C@@H](C#N)c1ccc(F)c(Oc2ccccc2)c1`, the call was inactive. For `CCOP(=O)(Oc1cnc(C(C)(C)C)nc1)OC(C)C` (configuration not stated), the molecule was classed as inactive. As for `CC1(C)C(C=C(Cl)c2ccc(Cl)cc2)C1C(=O)OC(C#N)c1ccc(F)c(Oc2ccccc2)c1` (configuration not stated), the call was inactive. Turning to `COC(=O)[C@H]1[C@@H](OC(=O)c2ccccc2)C[C@@H]2CC[C@H]1N2C`, the molecule was called inactive.

Turning to `CCOP(=O)(OCC)SCSCC`, the molecule was classed as inactive. Take `CCOP(=S)(OCC)SCS(=O)C(C)(C)C` (configuration not stated): the molecule was classed as inactive. On the same count and under the same terms, in the case of `C#CCN(C)[C@H](C)Cc1ccccc1` it was “inactive”; in that of `CCC[CH2][Sn]([CH2]CCC)([CH2]CCC)[O][Sn]([CH2]CCC)([CH2]CCC)[CH2]CCC`, “inactive”. Regarding `CN[C@]1(c2ccccc2Cl)CCCCC1=O`, the call was inactive.
